Results: PubChem BioAssay AID1159580 (chemical genetic matrix, 2015)
The whole screen tested about 5,500 compounds, of which about 2,000 (36%) were called active. Another 18% or so got no clear call; they are omitted. Rule as the data show it: active = normalized growth mostly below about 0.91 (no sharp cut-off); inconclusive = no clear call, values can overlap the other calls; inactive = mostly above about 0.92. The list shows a part of the results.

Assay: chemical genetic growth profiling, strain panel (AID 1159580);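 also: tested at 20 µM; growth read once vehicle control cultures reached saturation at 30 °C; 1 = growth at the plate median or of vehicle wells; lower values mean less growth of the strain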
Conditions: S. cerevisiae deletion strains, growth OD
[1] = locus YAR019C, strain CDC15, active compounds read low
[2] = locus YBL105C, strain PKC1, active compounds read low
[3] = locus YBR135W, strain CKS1, active compounds read low
[4] = locus YBR136W, strain MEC1, active compounds read low
[5] = locus YBR160W, strain CDC28, active compounds read low
[6] = locus YDL017W, strain CDC7, active compounds read low
[7] = locus YDL028C, strain MPS1, active compounds read low
[8] = locus YDL101C, strain DUN1, active compounds read low
[9] = locus YDL108W, strain KIN28, active compounds read low
[10] = locus YDL132W, strain cdc53, active compounds read low
[11] = locus YDL214C, strain PRR2, active compounds read low
[12] = locus YDR052C, strain DBF4, active compounds read low
[13] = locus YDR054C, strain cdc34, active compounds read low
[14] = locus YDR226W, strain ADK1, active compounds read low
[15] = locus YDR477W, strain SNF1, active compounds read low
[16] = locus YER123W, strain YCK3, active compounds read low
[17] = locus YER133W, strain GLC7, active compounds read low
[18] = locus YFL009W, strain cdc4, active compounds read low
[19] = locus YFL029C, strain CAK1, active compounds read low
[20] = locus YFR003C, strain YPI1, active compounds read low
[21] = locus YFR019W, strain FAB1, active compounds read low
[22] = locus YFR028C, strain CDC14, active compounds read low
[23] = locus YGR040W, strain KSS1, active compounds read low
[24] = locus YGR052W, strain FMP48, active compounds read low
[25] = locus YGR092W, strain DBF2, active compounds read low
[26] = locus YHR030C, strain SLT2, active compounds read low
[27] = locus YHR079C, strain IRE1, active compounds read low
[28] = locus YHR082C, strain KSP1, active compounds read low
[29] = locus YHR205W, strain SCH9, active compounds read low
[30] = locus YIL147C, strain SLN1, active compounds read low
[31] = locus YJL095W, strain BCK1, active compounds read low
[32] = locus YJL128C, strain PBS2, active compounds read low
[33] = locus YJL157C, strain FAR1, active compounds read low
[34] = locus YJR016C, strain ILV3, active compounds read low
[35] = locus YJR066W, strain TOR1 (second series), active compounds read low
[36] = locus YJR066W, strain TOR1, active compounds read low
[37] = locus YKL048C, strain ELM1, active compounds read low
[38] = locus YKL067W, strain YNK1, active compounds read low
[39] = locus YKL101W, strain HSL1, active compounds read low
[40] = locus YKL193C, strain SDS22, active compounds read low
[41] = locus YKL203C, strain TOR2, active compounds read low
[42] = locus YLR113W, strain HOG1, active compounds read low
[43] = locus YLR133W, strain CKI1, active compounds read low
[44] = locus YLR403W, strain SFP1, active compounds read low
[45] = locus YML070W, strain DAK1, active compounds read low
[46] = locus YMR001C, strain CDC5, active compounds read low
[47] = locus YMR205C, strain PFK2 (second series), active compounds read low
[48] = locus YMR277W, strain FCP1, active compounds read low
[49] = locus YNL006W, strain LST8, active compounds read low
[50] = locus YNL020C, strain ARK1, active compounds read low
[51] = locus YNL161W, strain CBK1, active compounds read low
[52] = locus YNL183C, strain NPR1, active compounds read low
[53] = locus YNL207W, strain RIO2, active compounds read low
[54] = locus YNL222W, strain SSU72, active compounds read low
[55] = locus YNL307C, strain MCK1 (second series), active compounds read low
[56] = locus YOL078W, strain AVO1, active compounds read low
[57] = locus YOL136C, strain PFK27, active compounds read low
[58] = locus YOR061W, strain CKA2, active compounds read low
[59] = locus YOR119C, strain RIO1, active compounds read low
[60] = locus YOR231W, strain MKK1, active compounds read low
[61] = locus YOR329C, strain SCD5, active compounds read low
[62] = locus YPL031C, strain PHO85, active compounds read low
[63] = locus YPL153C, strain RAD53, active compounds read low
[64] = locus YPL204W, strain HRR25, active compounds read low
[65] = locus YPL209C, strain IPL1, active compounds read low
[66] = locus YPL256C, strain CLN2, active compounds read low
[67] = locus YPR025C, strain CCL1, active compounds read low
[68] = locus YPR106W, strain ISR1, active compounds read low
[69] = locus YPR111W, strain DBF20, active compounds read low
[70] = strain NNK1, active compounds read low
[71] = strain TSCII, active compounds read low

Measured: normalized growth

CCCCNC(=S)N/N=C\c1cc(Cl)cc(Cl)c1O
active: [11] 0.65 | [15] 0.513 | [16] 0.519 | [17] 0.601 | [23] 0.531 | [24] 0.195 | [25] 0.35 | [26] 0.275 | [28] 0.242 | [29] 0.236 | [31] 0.352 | [33] 0.63 | [35] 0.58 | [36] 0.289 | [37] 0.637 | [38] 0.676 | [39] 0.385 | [41] 0.249 | [42] 0.444 | [43] 0.49 | [44] 0.302 | [45] 0.603 | [47] 0.603 | [50] 0.44 | [52] 0.318 | [55] 0.362 | [58] 0.538 | [59] 0.343 | [62] 0.477 | [63] 0.495 | [64] 0.488 | [66] 0.457 | [70] 0.787
inactive: [1] 0.929 | [2] 0.928 | [3] 0.922 | [4] 0.924 | [5] 0.941 | [6] 0.926 | [7] 0.926 | [8] 0.97 | [9] 0.922 | [10] 0.917 | [12] 0.941 | [13] 0.914 | [14] 0.924 | [18] 0.913 | [19] 0.936 | [20] 0.918 | [21] 0.785 | [22] 0.924 | [27] 0.601 | [30] 0.923 | [32] 0.897 | [34] 0.922 | [40] 0.916 | [46] 0.913 | [48] 0.905 | [49] 0.934 | [51] 0.932 | [53] 0.922 | [54] 0.933 | [56] 0.912 | [57] 0.713 | [60] 0.591 | [61] 0.924 | [65] 0.928 | [67] 0.931 | [68] 0.908 | [69] 0.933 | [71] 0.918

CCOC(=O)N/N=C\c1cc(Cl)cc(Cl)c1O
active: [25] 0.251 | [26] 0.512 | [36] 0.473 | [37] 0.72 | [42] 0.67 | [43] 0.727 | [44] 0.425 | [47] 0.714 | [50] 0.679 | [52] 0.556 | [55] 0.621 | [58] 0.471 | [63] 0.67 | [66] 0.641
inactive: [1] 0.948 | [2] 0.95 | [3] 0.928 | [4] 0.951 | [5] 0.938 | [6] 0.941 | [7] 0.942 | [8] 0.95 | [9] 0.935 | [10] 0.914 | [11] 0.824 | [12] 0.946 | [13] 0.928 | [14] 0.926 | [15] 0.741 | [16] 0.765 | [17] 0.828 | [18] 0.94 | [19] 0.931 | [20] 0.942 | [21] 0.87 | [22] 0.938 | [23] 0.737 | [24] 0.665 | [27] 0.626 | [28] 0.655 | [29] 0.586 | [30] 0.943 | [31] 0.535 | [32] 0.877 | [33] 0.785 | [34] 0.935 | [35] 0.743 | [38] 0.814 | [39] 0.74 | [40] 0.932 | [41] 0.756 | [45] 0.789 | [46] 0.948 | [48] 0.936 | [49] 0.956 | [51] 0.947 | [53] 0.931 | [54] 0.934 | [56] 0.94 | [57] 0.784 | [59] 0.729 | [60] 0.69 | [61] 0.943 | [62] 0.747 | [64] 0.706 | [65] 0.944 | [67] 0.934 | [68] 0.918 | [69] 0.92 | [70] 0.92 | [71] 0.952

CC(C)(C)C(=O)NC(=S)N/N=C\c1cc(Cl)cc(Cl)c1O
active: [11] 0.333 | [15] 0.566 | [16] 0.167 | [17] 0.48 | [21] 0.365 | [23] 0.546 | [24] 0.346 | [25] 0.165 | [26] 0.278 | [27] 0.144 | [28] 0.277 | [29] 0.248 | [31] 0.2 | [33] 0.215 | [35] 0.149 | [36] 0.182 | [37] 0.439 | [38] 0.286 | [39] 0.237 | [41] 0.332 | [42] 0.245 | [43] 0.224 | [44] 0.35 | [45] 0.285 | [47] 0.221 | [50] 0.19 | [52] 0.269 | [55] 0.18 | [57] 0.242 | [58] 0.245 | [59] 0.547 | [60] 0.173 | [62] 0.498 | [63] 0.27 | [64] 0.249 | [66] 0.285 | [71] 0.768
inactive: [1] 0.924 | [2] 0.937 | [3] 0.907 | [4] 0.936 | [5] 0.94 | [6] 0.94 | [7] 0.927 | [8] 0.949 | [9] 0.936 | [10] 0.961 | [12] 0.945 | [13] 0.918 | [14] 0.958 | [18] 0.924 | [19] 0.923 | [20] 0.947 | [22] 0.938 | [30] 0.933 | [32] 0.974 | [34] 0.922 | [40] 0.921 | [46] 0.919 | [48] 0.926 | [49] 0.924 | [51] 0.932 | [53] 0.953 | [54] 0.926 | [56] 0.916 | [61] 0.949 | [65] 0.93 | [67] 0.928 | [68] 0.969 | [69] 0.954 | [70] 0.958
